Consider one molecule from the supplement of paper PMC8728848.

Shown is part of a subset that was picked to be rich in the strongest signals.

Test in all cases: glycan array binding signal (z-score within array); higher = stronger binding
Common to all, as to settings: glycan notation: IUPAC condensed, linker removed

In one experiment the target is Fuc(a1-2)Gal(b1-3)GlcNAc. The gist of the method:
(§1)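 Glycan array binding is given as a within-array Z-score, which can be read as non-binding when negative. The arrays, 3228 of them, came from the Consortium for Functional Glycomics database and were retained only where the protein sequence was available. Z-scores were averaged across arrays of the same protein sequence at different concentrations or buffers and across linkers.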

The target of experiment [1] is Fuc(a1-2)Gal(b1-3)GlcNAc(b1-2)Man(a1-3)[Fuc(a1-2)Gal(b1-3)GlcNAc(b1-2)Man(a1-6)]Man(b1-4)GlcNAc(b1-4)[Fuc(a1-6)]GlcNAc. The gist of the method:
as §1

The target in experiment [2] is Fuc(a1-2)Gal(b1-4)GlcNAc(b1-2)Man. The gist of the method: as §1
In experiment [3] the target is Fuc(a1-2)Gal(b1-4)[Fuc(a1-3)]GlcNAc. The gist of the method: as §1
The target in experiment [4] is Fuc(a1-2)[Gal(a1-3)]Gal(b1-4)GlcNAc(b1-2)Man. The gist of the method:
as §1

Experiment [5] concerns the target Fuc(a1-2)[GalNAc(a1-4)]Gal(b1-4)GlcNAc. The gist of the method: as §1
Experiment [6] deals with Gal(a1-3)Gal(b1-4)[Fuc(a1-3)]GlcNAc. The gist of the method:
as §1

Experiment [7] addresses Gal(b1-3)GlcNAc(b1-2)[Gal(b1-3)GlcNAc(b1-6)]Man(a1-6)[Gal(b1-3)GlcNAc(b1-2)Man(a1-3)]Man(b1-4)GlcNAc(b1-4)GlcNAc. The gist of the method:
as §1

Experiment [8] has as its target Gal(b1-3)GlcNAc(b1-3)Gal(b1-4)Glc. The gist of the method:
as §1

Experiment [9] concerns the target Gal(b1-3)GlcNAc(b1-3)GalNAc. The gist of the method: as §1
Experiment [10] addresses Gal(b1-3)GlcNAc(b1-6)GalNAc. The gist of the method: as §1
Experiment [11] concerns the target Gal(b1-3)[Neu5Ac(b2-6)]GalNAc. The gist of the method:
as §1

Experiment [12] concerns the target Gal(b1-4)GlcNAc(b1-2)Man(a1-3)[Gal(b1-4)GlcNAc(b1-2)Man(a1-6)]Man(b1-4)GlcNAc(b1-4)GlcNAc. The gist of the method: as §1
Experiment [13] deals with Gal(b1-4)GlcNAc(b1-2)Man(a1-3)[Gal(b1-4)GlcNAc(b1-2)Man(a1-6)]Man(b1-4)GlcNAc(b1-4)[Fuc(a1-6)]GlcNAc. The gist of the method: as §1
Experiment [14] has as its target Gal(b1-4)GlcNAc(b1-2)Man(a1-3)[GlcNAc(b1-2)Man(a1-6)]Man(b1-4)GlcNAc(b1-4)GlcNAc. The gist of the method: as §1
Experiment [15] has as its target Gal(b1-4)GlcNAc(b1-2)Man(a1-3)[GlcNAc(b1-4)][Gal(b1-4)GlcNAc(b1-2)Man(a1-6)]Man(b1-4)GlcNAc(b1-4)GlcNAc. The gist of the method: as §1
Experiment [16] addresses Gal(b1-4)GlcNAc(b1-2)Man(a1-6)[GlcNAc(b1-2)Man(a1-3)]Man(b1-4)GlcNAc(b1-4)GlcNAc. The gist of the method:
as §1

The target of experiment [17] is Gal(b1-4)GlcNAc(b1-3)Gal(b1-4)GlcNAc(b1-3)Gal(b1-4)GlcNAc(b1-3)Gal(b1-4)GlcNAc(b1-2)Man(a1-3)[Gal(b1-4)GlcNAc(b1-3)Gal(b1-4)GlcNAc(b1-3)Gal(b1-4)GlcNAc(b1-3)Gal(b1-4)GlcNAc(b1-2)Man(a1-6)]Man(b1-4)GlcNAc(b1-4)GlcNAc. The gist of the method: as §1
The target of the next experiment is Gal(b1-6)Gal. The gist of the method:
as §1

The target of experiment [18] is Gal3S(b1-4)[Fuc(a1-3)]GlcNAc6S. The gist of the method:
as §1

Another experiment deals with GalNAc(b1-3)Gal. The gist of the method: as §1
The next experiment concerns the target GalNAc3S(b1-4)GlcNAc3S. The gist of the method:
as §1

The target in experiment [19] is GlcNAc(a1-4)Gal(b1-4)GlcNAc(b1-3)Gal(b1-4)GlcNAc(b1-3)Gal(b1-4)GlcNAc. The gist of the method:
as §1

Experiment [20] addresses GlcNAc(b1-2)Man(a1-3)[GlcNAc(b1-2)Man(a1-6)]Man(b1-4)GlcNAc(b1-4)[Fuc(a1-6)]GlcNAc. The gist of the method: as §1

B1: PVL (Psathyrella velutina), Q309D1_9AGAR (protein)
chain: MSVVVISQALPVPTRIPGVADLVGFGNGGVYIIRNSLLIQVVKVINNFGYDAGGWRVEKHVRLLADTTGDNQPDVVGFGENGVWISTNNGNNTFVDPPKMVLANFAYAAGGWRVEKHIRFMADLRKTGRADIVGFGDGGIYISRNNGGGQFAPAQLALNNFGYAQGWRLDRHLRFLADVTGDGLLDVVGFGENQVYIARNSGNGTFQPAQAVVNNFCIGAGGWTISAHPRVVADLTGDRKADILGFGVAGVYTSLNNGNGTFGAVNLVLKDFGVNSGWRVEKHVRCVSSLTNKKVGDIIGFGDAGVYVALNNGNGTFGPVKRVIDNFGYNQGWRVDKHPRFVVDLTGDGCADIVGFGENSVWACMNKGDGTFGPIMKLIDDMTVSKGWTLQKTVRYAANLYL
In the case of B1, the “glycan array binding signal (z-score)” value is -0.372 in the experiment with Fuc(a1-2)Gal(b1-3)GlcNAc; -0.362 in experiment [1]; -0.366 in experiment [2]; -0.367 in [3]; -0.372 in experiment [4]; -0.335 in [5]. Further, the “glycan array binding signal (z-score)” value in experiment [6] was -0.368; in experiment [7], -0.349; in experiment [8] it was -0.359; in experiment [9], -0.36; in experiment [10], -0.364; in [11], -0.366. For the same molecule, the “glycan array binding signal (z-score)” value in experiment [12] was -0.369; in experiment [13], -0.555; in experiment [14], 0.543; in experiment [15], -0.369; in [16], 0.45; in experiment [17], 0.956. Besides, the “glycan array binding signal (z-score)” value in the experiment with Gal(b1-6)Gal was -0.37; in experiment [18], -0.344; with GalNAc(b1-3)Gal it was -0.243; in the experiment with GalNAc3S(b1-4)GlcNAc3S, -0.369; in experiment [19] it was 4.19; in [20], 0.519.
